# Experimental data: PubChem BioAssay (EPA / NIEHS)
# Activity calls are given as the source filed them. Rule for the calls: active = hit-call score of the fitted dose curve at least 0.9, where 1 is the maximum; inactive = score below 0.9.
# Experiment: ATG_ERE_CIS: Attagene CIS-FACTORIAL HepG2 Assay for Estrogen Response Element (ERE) (AID 2282940)
# Settings: HepG2 ERE cis-reporter, Attagene RNA transcript; actives raise or lower the signal
# Method: ATG_CIS is a cell-based, multiplexed-readout assay that uses HepG2, a human liver cell line, with measurements taken at 24 hours after chemical dosing in a 24-well plate.ATG_ERE_CIS is one of 52 assay component(s) measured or calculated from the ATG_CIS assay. It is designed to make measurements of mRNA induction, a form of inducible reporter, as detected with fluorescence intensity signals by Reverse transcription polymerase chain reaction (RT-PCR) and Capillary electrophoresis technology.Data from the assay component ATG_ERE_CIS was analyzed into 1 assay endpoint. This assay endpoint, ATG_ERE_CIS, was analyzed with bidirectional fitting relative to DMSO as the negative control and baseline of activity. Using a type of inducible reporter, measures of mRNA for gain or loss-of-signal activity can be used to understand the reporter gene at the transcription factor-level as they relate to the gene ESR1. Furthermore, this assay endpoint can be referred to as a primary readout, because this assay has produced multiple assay endpoints where this one serves a reporter gene function. To generalize the intended target to other relatable targets, this assay endpoint is annotated to the nuclear receptor intended target family, where the subfamily is steroidal.
# Human liver HepG2 cells are transiently transfected with multiple reporter transcription units (MRTUs) in 6-well plates using FuGene 6 reagent (Roche; 3 ml FuGene/1 mg DNA). The MRTU constructs are regulated by a cis-regulating element (promoter). […] A major difference between the CIS and TRANS system is that in CIS activities of endogenous TFs are measured, whereas the TRANS assay evaluates changes in activities of exogenous, chimeric NR-Gal4 proteins. […] At the end of 24 hour incubation, total RNA was isolated using TriZol reagent (Invitrogen). The isolated RNA is then reverse-transcribed using oligo(dT) primer and Mo-MLV reverse transcriptase (Invitrogen) with DNAse I (Ambion) treatment for 30 min. The one-tenth of the produced cDNA was amplified by PCR using Taq DNA polymerase (Invitrogen) and two reporter sequence-specific primers. The PCR products were fluorescently labeled by primer extension with 6-arboxyfluorescein (6-FAM) 5'-labeled reporter sequence-specific primer (2 min at 95 C, 20 s at 68 C and 10 min at 72 C) and these products were digested with 5U of HpaI (New England Biolabs) for 2h at 37 C. The fragments were purified using Qiaquick PCR columns (Qiagen), analyzed on an ABI 3130xL genetic analyzer (Applied Biosystems) with peak positions identified by using a set of X-rhodamine (ROX)-labeled MapMarker1000 molecular weight standards (BioVentures). The raw capillary electrophoresis data was processed using Attagraph software (Attagene).
SMILES,outcome,AC50
CCOC(=O)c1ccccc1S(=O)(=O)NC(=O)Nc1nc(Cl)cc(OC)n1,inactive,
O=S(=O)(C(Cl)(Cl)Cl)C(Cl)(Cl)Cl,inactive,
O=C/C(Cl)=C(/Cl)C(=O)O,inactive,
CCCCC(CC)COC(=O)Cl (stereo not given),inactive,
[F][Sn]([c]1ccccc1)([c]1ccccc1)[c]1ccccc1,,0.0177 µM (active)
NC(=O)CCl,inactive,
Oc1c(Br)cc(Br)cc1Br,,24.9 µM (active)
CC(C)CP(=S)(S)CC(C)C,inactive,
CCOC(=O)Cc1ccccc1,inactive,
CC(C)(c1ccccc1)c1cc(-n2nc3ccccc3n2)c(O)c(C(C)(C)c2ccccc2)c1,inactive,
CC(F)(F)CC(F)(F)F,inactive,
O=C(O)c1cc(I)cc(I)c1I,,27.8 µM (active)
C=C(C)[C@@H]1CC=C(C=O)CC1,inactive,
CCCCCCCCCCCCBr,inactive,
Nc1cccnc1,inactive,
ClCc1ccccc1CCl,inactive,
CCCCOC(=O)COC(=O)c1ccccc1C(=O)OCCCC,inactive,
CC(c1ccccc1)(c1ccc(O)cc1)c1ccc(O)cc1,,0.181 µM (active)
C=CCc1ccccc1O,,29.2 µM (active)
Cc1ccccc1OP(=O)(Oc1ccccc1)Oc1ccccc1,,7.35 µM (active)

SMILES,outcome,AC50
CCCCCCCCCCCCCCC(Br)C(=O)O (stereo not given),inactive,
Cc1cc(-c2cc(C)c(N)c(C)c2)cc(C)c1N,inactive,
Cc1cc(C(F)(C(F)(F)F)C(F)(F)F)ccc1NC(=O)c1cccc(I)c1C(=O)NC(C)(C)CS(C)(=O)=O,inactive,
C#CCOC(=O)/C=C(C)/C=C/CC(C)CCCC(C)C (stereo not given),inactive,
CC(C)(COCC1CO1)COCC1CO1 (stereo not given),inactive,
Cc1ccc(CCl)cc1,inactive,
CC1(C)[C@H](/C=C2\CCSC2=O)[C@@H]1C(=O)OCc1coc(Cc2ccccc2)c1,inactive,
O=[N+]([O-])c1c2ccccc2cc2ccccc12,,7.14 µM (active)
BrCc1ccc(Br)cc1,inactive,
Cc1cccc(N=Nc2ccc(N(C)C)cc2)c1,inactive,
CN(C)CCN(C)C,inactive,
C=C(C)C(=O)OCCCCOC(=O)C(=C)C,inactive,
Brc1ccc(Oc2c(Br)cc(Br)cc2Br)c(Br)c1,inactive,
NC(=O)c1ccc(N)nc1,inactive,
CCOC(=O)OC1=C(c2cc(C)ccc2C)C(=O)NC12CCC(OC)CC2 (stereo not given),inactive,
CCCCOC(C)=O,inactive,
Cc1c([N+](=O)[O-])c(C)c([N+](=O)[O-])c(C(C)(C)C)c1[N+](=O)[O-],,23.7 µM (active)
C=CC(=O)OCC(COC(=O)C=C)(COC(=O)C=C)COC(=O)C=C,inactive,
NNCCO,,25.4 µM (active)
CC(C)(C)c1cc([N+](=O)[O-])cc(C(C)(C)C)c1O,inactive,
